In the library only some 4.4% were active in any assay of this set; here they are far more common.
PfHsp90 set2: growth inhibition of yeast expressing Plasmodium Hsp90; S. cerevisiae expressing PfHsp90, BacTiter-Glo ATP, 48 h; yeast lacking PDR1 and PDR3 efflux regulators; inhibition, % at 9.4 µM; 310,000 tested, 0.32% active; AID 504621;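 active = every replicate shows inhibition above about 80%, whatever the replicate mean, limit read from the data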
SKKanGAS inh: blocks kanamycin growth of S. pyogenes SKKanGAS strain. 300,000 tested, 1.3% active. inhibition, % at 7.5 µM. BacTiter-Glo, 6 h;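 active = mean replicate score, as percent of positive control median, at least 50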;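 note: strain carries kanamycin resistance gene driven by streptokinase promoter and grows in 40 µg/ml kanamycin; loss of luminescence reflects streptokinase promoter inhibition or plain growth inhibition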
tim10-1 inh: inhibits growth of tim10-1 mutant yeast; 330,000 tested, 2.2% active; inhibition, % at 20 µM; S. cerevisiae tim10-1 ts strain growth, BacTiter-Glo, 24 h;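 active = inhibition of at least 40%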;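 note: mutant grown at 25 °C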
TIM10 inh: TIM10 yeast growth inhibition; S. cerevisiae TIM10 strain growth, BacTiter-Glo luminescence, 24 h; 330,000 tested, 1.4% active; inhibition, % at 10 µM;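 active = inhibition of 40% or more at the single tested concentration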;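 note: wild-type TIM10 isogenic control strain grown at permissive 25 °C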
tim23-1 inh: inhibits growth of tim23-1 mutant yeast | S. cerevisiae tim23-1 growth, BacTiter-Glo luminescence, 24 h | 330,000 tested, 1.3% active | inhibition, % at 20 µM | AID 463212;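 active = growth inhibition of the mutant yeast at or above 50%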;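 note: temperature-sensitive mutant grown at 25 °C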
Hits are given with their value; – = inactive; · = no result given.

SMILES	PfHsp90 set2	SKKanGAS inh	tim10-1 inh	TIM10 inh	tim23-1 inh
O=C(NC(=S)Nc1cccc(Cl)c1N1CCCCC1)c1ccc2c(c1)OCCO2	–	61	–	–	–
O=C(c1ccco1)N1CCN(Cc2nnc(-c3cccc(Cl)c3)o2)CC1	–	–	–	–	–
COc1cccc(C(c2nnnn2Cc2ccco2)N2CCN(Cc3ccccc3)CC2)c1OC (centres undefined)	–	–	–	–	–
CN(C)c1ccc(/C=C/c2c([N+](=O)[O-])c(=O)n(C)c(=O)n2C)cc1	–	52	–	–	–
Cc1cc(C)cc(NC(=S)NCCSc2ccc(Cl)cc2)c1	–	50	–	–	–
Cc1[nH]n(C2=NCCS2)c(=O)c1N=Nc1cccc(C(F)(F)F)c1	–	83	–	–	–
Cc1cc(NC(=O)c2cc3cccc([N+](=O)[O-])c3[nH]2)ccc1F	–	–	–	–	–
COc1ccc(NC(=O)c2cc(-c3ccc(C)c(C)c3O)n[nH]2)cc1Cl	–	57	–	–	–
CCC(C)Sc1cc(-c2nc3ccccn3c2NC2CCCCC2)ccc1OC (centres undefined)	–	87	–	–	–
c1ccc2c(CN3CCOCC3)csc2c1	–	–	–	–	–
COc1ccc(C2=NOC(C)(c3nnc(-c4ccncc4)o3)C2)cc1 (centres undefined)	–	–	–	–	–
COc1ccc(C(=O)NC(=S)NNC(=O)c2ccccc2C)cc1	–	101	–	–	–
CC(C)(C)[C@@H]1CCC(=O)N(CC[C@H](Sc2ccccc2)c2ccccc2)CC1	–	79	–	–	–
Cc1ccc(Cl)cc1NC(=O)c1cc2ccccc2cc1O	–	97	–	–	–
CC(C)(Oc1ccc(Cl)cc1)C(=O)NC1=NN(c2ccccc2)C(=O)C1	–	95	–	–	–
Cc1ccc(-c2nnc(SCC(=O)NCC3CCCO3)nc2-c2ccc(C)cc2)cc1 (centres undefined)	·	·	–	–	–
Cc1oc2c(c(=O)c1C)C(=O)CC(c1ccccc1)C2 (centres undefined)	·	–	–	–	–
COP(=O)(OC)c1ccc(NCc2cc(O)ccc2O)cc1	–	·	·	·	·
CC(C)C(=O)NC(c1ccco1)c1ccc2cccnc2c1O (centres undefined)	–	87	–	–	–
CCc1ccc(OCC(=O)c2c(O)c3ccccc3oc2=O)cc1	–	–	–	–	–
COC(=O)c1nc(NC(=S)NC(=O)c2cccs2)sc1C	·	60	–	–	–
CCCCN1C(C)=CC(=C2C(=O)c3ccccc3C2=O)C=C1C	–	–	–	–	–
CCn1c(-c2csc3c2CCCC3)n[nH]c1=S	–	–	–	–	–
O=C(Nc1nc(-c2ccc([N+](=O)[O-])cc2)cs1)c1c(F)cccc1F	–	–	–	–	–
C/C(=N\Nc1ccc(Cl)c(C(=O)O)c1)c1ccc(Br)s1	–	58	–	–	–
SMILES	PfHsp90 set2	SKKanGAS inh	tim10-1 inh	TIM10 inh	tim23-1 inh
Cc1ccc2c(c1)C(=O)C(=O)N2CC(=O)Nc1ccccc1NC(=O)c1ccccn1	–	–	–	–	–
COc1ccccc1C1CC(=O)Oc2cc(C)cc(C)c21 (centres undefined)	–	·	–	–	–
CCCCCC(=O)NNC(=S)NC(=O)c1cccc([N+](=O)[O-])c1	–	–	–	–	–
O=C(/C=C/c1ccco1)Oc1cc(Br)cc(/C=N/NC(=O)c2ccccc2O)c1	–	88	·	·	·
Cn1c(=S)[nH]c2sc3c(c2c1=O)CCC(C(C)(C)C)C3 (centres undefined)	–	79	–	–	–
Cc1cccc(C(=O)NNC2=C(C(=O)C(F)(F)F)CCC2)c1O	–	104	–	–	–
Cc1cc(C)c2[nH]c(O)c(N=Nc3ccc(C(=O)O)cc3)c2c1	–	74	–	–	–
COc1ccc(Cl)cc1C(=O)NNC(=S)NC(=O)c1cc(-c2ccccc2)nc2ccccc12	–	80	–	–	–
Cc1cc(C)c2c(c1)NC(c1cc3c(cc1Br)OCO3)C1CC=CC21 (centres undefined)	–	51	·	·	·
CN1C(=O)/C(=C/c2ccccc2Cl)Sc2ccc(C(=O)N3CCCC3)cc21	–	99	–	–	–
O=C(O)COc1ccc(/C=N/NC(=O)c2cn(-c3ccccc3)nc2-c2ccccc2)cc1	–	–	–	–	–

Screening data from PubChem.
